Screening data: PubChem, Sanford-Burnham Center for Chemical Genomics
Mac1 fbg enh = enhancers of CD11b/CD18 adhesion to fibrinogen, primary screen, K562 cells, luminescence. Integrin beta-2 (Homo sapiens) + Integrin alpha-M (Homo sapiens), P05107+P11215. ATPlite luminescence. activation, % at 10 µM. 0.07% of 93,000 active;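 active = 10 µM primary screen giving 50% or more activity, confirmed by 40% or more on retest at that dose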
Target sequence (P05107 whole entry, looked up, other chains not shown): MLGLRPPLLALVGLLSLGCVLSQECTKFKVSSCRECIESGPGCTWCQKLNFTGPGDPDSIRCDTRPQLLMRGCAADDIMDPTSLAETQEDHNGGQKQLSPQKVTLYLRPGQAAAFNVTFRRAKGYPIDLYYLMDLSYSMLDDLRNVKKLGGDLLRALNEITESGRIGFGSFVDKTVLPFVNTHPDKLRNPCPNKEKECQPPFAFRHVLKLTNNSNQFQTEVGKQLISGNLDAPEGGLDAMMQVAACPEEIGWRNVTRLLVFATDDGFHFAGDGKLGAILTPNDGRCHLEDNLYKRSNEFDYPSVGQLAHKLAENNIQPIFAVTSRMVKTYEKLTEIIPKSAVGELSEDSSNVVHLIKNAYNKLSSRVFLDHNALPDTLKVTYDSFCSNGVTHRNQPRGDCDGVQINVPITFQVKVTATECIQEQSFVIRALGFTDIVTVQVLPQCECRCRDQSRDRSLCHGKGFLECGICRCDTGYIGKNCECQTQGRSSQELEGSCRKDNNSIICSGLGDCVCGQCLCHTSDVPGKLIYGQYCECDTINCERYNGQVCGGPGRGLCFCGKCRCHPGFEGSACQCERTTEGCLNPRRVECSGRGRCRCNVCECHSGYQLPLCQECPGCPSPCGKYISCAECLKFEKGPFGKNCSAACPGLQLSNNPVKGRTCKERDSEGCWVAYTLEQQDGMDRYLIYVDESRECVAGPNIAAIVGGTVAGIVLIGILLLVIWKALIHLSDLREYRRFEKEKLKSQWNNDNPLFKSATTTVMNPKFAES
CYP2C19 inh = blockers of cytochrome P450 2C19 activity – biochemical, luminescence, ADME assay, primary screen | P33261 | CYP2C19 Supersomes, luciferin-H EGE luminescence, 30 min | inhibition, % at 5 µM | 21% of 96,000 active | AID 778, 2007;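 active = CYP2C19 inhibition above a set limit at 5 µM in the primary screen, cut at about 50% in these data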;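 also: plate controls were negative control wells for no effect and 2.5 mM tranylcypromine positive control for full effect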
CYP2C19 activ = human CYP2C19 activators, primary screen, biochemical, luminescence. 96,000 tested, under 10 active. recombinant CYP2C19, luciferin-H EGE luminescence; hits give high values; 0 = fully inhibited enzyme, 1 = untreated enzyme. AID 1025, 2008. activation factor at 5 µM;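 active = activation factor of at least 2 at 5 µM in the primary screen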;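 also: 0 = wells with 2.5 mM tranylcypromine and 1 = vehicle-only wells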
CD11b adhes inh = inhibitors of CD11b/CD18 adhesion to fibrinogen, primary screen, K562 cells, luminescence | ATPlite luminescence; Mn2+ added to activate the integrin | inhibition, % at 10 µM | 0.54% of 93,000 active | AID 1497, 2009;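 active = primary inhibition of 50% or more at 10 µM, then 40% or more on retest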
CYP2C9 activ = human CYP2C9 activators, primary screen, biochemical, luminescence; Cytochrome P450 2C9 (Homo sapiens), P11712; activation factor at 5 µM; AID 1024, 2008; recombinant CYP2C9, luciferin-H conversion; hits give high values; factor 1 = untreated enzyme, 0 = blocked; 1.4% of 96,000 active;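 active = activation factor of 2 or more for CYP2C9 at a 5 µM dose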;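 also: 0 = sulfaphenazole-blocked wells and 1 = vehicle-only wells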
CYP2C9 inhib = blockers of cytochrome P450 2C9 activity – biochemical, luminescence, ADME assay, primary screen; CYP2C9 Supersomes, luciferin-H conversion; inhibition, % at 5 µM; 20% of 96,000 active; AID 777, 2007;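 active = blocking of liver enzyme CYP2C9 beyond about 50% at 5 µM, limit read from the data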
Numbers without * were called inactive; / = no result given. Sampled rows, rich in hits. Any-hit rate of the full collection: about 28%.

SMILES	Mac1 fbg enh	CYP2C19 inh	CYP2C19 activ	CD11b adhes inh	CYP2C9 activ	CYP2C9 inhib
Cn1cnnc1SCc1ccc(C#N)cc1Cl	2	1	1	-10	1	-2
Cc1ccc(S(=O)(=O)N2CCN(c3ccc4nnc(-c5ccccc5)n4n3)CC2)cc1	9	95*	0.1	6	0	99*
O=C(C1CC1)N(CCc1ccccc1)Cc1nc2ccccc2c(=O)[nH]1	2	56*	0.4	-19	0.4	58*
CCn1cc(C(=O)NCc2ccc3c(c2)OCO3)c(=O)c2cc(F)c(N3CCN(C(=O)c4ccco4)CC3)cc21	-3	23	0.8	14	0.4	58*
COC(=O)Cn1cnc2sc(C)c(S(=O)(=O)N3CCC(C)CC3)c2c1=O	-1	26	0.7	-57	0.9	7
CC(C)(C)c1ccc(OCCn2ccccc2=O)cc1	4	70*	0.3	-4	0.6	40
CC(C)C(c1nnnn1Cc1ccccc1)N(Cc1ccco1)Cc1cccs1 (centres undefined)	-4	96*	0	-10	0.1	89*
COc1cc(NC(=O)c2nnn(Cc3ccc(SC)cc3)c2N)cc(OC)c1	-5	7	0.9	6	0.9	13
COc1ccc(-c2nc(C#N)c(NCc3cccnc3)o2)cc1OC	/	32	0.7	/	0.5	51*
CCCn1c(SCC(=O)NC2CCCCC2C)n[nH]c1=O (centres undefined)	-1	-24	1.2	20	1.2	-19
Oc1ccccc1-c1nc2cnccn2c1Nc1ccc2c(c1)OCCO2	-4	92*	0.1	7	0.1	94*
CCCCc1c(O)nc(SCC(=O)N2CCOCC2)[nH]c1=O	1	-12	1.1	-30	1.1	-7
Clc1cc(Br)ccc1OCCOCCOc1cccc2cccnc12	/	66*	0.3	/	1.7	-71
CCO/C(C)=N/n1c2nc3ccccc3nc2c2c(=O)n(Cc3ccccc3Cl)c(C)nc21	-1	23	0.8	-4	0.5	53*
Cc1ccc(Nc2cc(-n3cccn3)ncn2)c(C)c1	2	61*	0.4	-17	0.7	33
COc1ccc(OC)c(C2C(C(=O)Nc3cccnc3)=C(C)NC3=C2C(=O)CCC3)c1 (centres undefined)	-3	56*	0.4	-30	0	98*
CN(CC(=O)NCc1ccccn1)S(=O)(=O)c1ccc(Cl)cc1	12	8	0.9	13	1.1	-10
Cn1c(=O)c2c(n(Cc3ccccc3)c1=O)NC(=O)C2CC(=O)O (centres undefined)	0	-8	1.1	-47	0.7	25
CCCOC1(NC(=O)c2ccccc2)C(C)=CC(=O)C=C1C	/	26	0.7	/	1.1	-9
COC(=O)c1c(-c2ccc3ccccc3c2)csc1NC(=O)Cc1ccc(OC)c(OC)c1	29	48	0.5	10	0.2	80*
CS(=O)(=O)N1CCN(c2ccccc2NC(=O)c2cccnc2Cl)CC1	-2	7	0.9	-11	1	4
COc1cc(-c2nc(-c3ccccc3)c(-c3cccs3)[nH]2)cc(OC)c1OC	6	33	0.7	10	0.5	49
COc1ccc(CNCC(O)(c2ccccc2)c2ccc(Cl)cc2)cc1 (centres undefined)	-1	82*	0.2	16	0.4	58*
CN(C)CC(C)(C)CNC(=O)c1cc(=O)c2ccccc2o1	-2	-4	1	-18	1.1	-12
Cn1cnnc1SCC(=O)c1ccc2c(c1)OCO2	-3	0	1	-15	1.3	-27
SMILES	Mac1 fbg enh	CYP2C19 inh	CYP2C19 activ	CD11b adhes inh	CYP2C9 activ	CYP2C9 inhib
CCCCN1C(=O)c2ccc(C(=O)Nc3cccnc3)cc2C1=O	0	36	0.6	-13	0.5	48
COc1ccc(CCNc2ncnc3c2oc2ccccc23)cc1OC	/	57*	0.4	/	0.6	39
CCN1CCc2c(C#N)c(N3CCOCC3)nc(NCc3ccccc3)c2C1	0	46	0.5	-2	0.3	70*
CN(C)CC(=O)Nc1cc(C(F)(F)F)ccc1Cl	0	8	0.9	/	2.2*	-124
O=C(CSc1nnc(-c2ccccc2)n1Cc1ccco1)NCc1ccc2c(c1)OCO2	-2	7	0.9	-14	0.3	67*
CC(=O)NC1CC2CCCC(C1)N2S(=O)(=O)c1ccccc1 (centres undefined)	3	50*	0.5	16	1.4	-43
O=C1OCCC1Sc1nc2ccccc2n1Cc1ccccc1 (centres undefined)	1	82*	0.2	13	0.5	55*
CN(c1ccccc1)S(=O)(=O)c1cccc(NC(=O)Cn2cnc3ccccc3c2=O)c1	0	62*	0.4	-34	0.1	94*
COc1ccc(N(CC(=O)Nc2ccc3c(c2)OCCO3)S(=O)(=O)c2c(C)noc2C)cc1	/	20	0.8	/	0.7	26
COc1ccccc1CC(=O)N1CCCC1	4	-9	1.1	-5	1.4	-39
COc1ccc(S(=O)(=O)NC2CCCC2)c(Cl)c1Cl	-5	98*	0	-9	0.5	54*
Cc1nn(CCc2nc(-c3ccco3)cs2)c2[nH]c(=O)cc(C(F)(F)F)c12	-4	56*	0.4	36	0.3	71*
Cc1onc(-c2ccccc2Cl)c1C(=O)Nc1nnc(-c2ccc(Cl)cc2Cl)s1	-15	4	1	88	0.3	66*
Cc1sc2c(c1C)CN(Cc1ccncc1)CN2C(=O)c1ccco1	1	77*	0.2	-9	0.1	91*
COCCN1C=C(C(=O)OC)C(c2ccccc2C(F)(F)F)C(C(=O)OC)=C1	1	40	0.6	-8	0.5	49
CCOC(=O)c1ccc(NC(=O)CNC(=O)c2ccccc2)cc1	/	16	0.8	/	0.9	8
CC(SCc1ccccc1)C(=O)NN=C1CCN(C)CC1 (centres undefined)	0	11	0.9	-32	1.1	-9
O=C(NC1CCCCCCC1)c1ccc2c(c1)N(Cc1ccc(F)cc1)C(=O)CS2=O (centres undefined)	-2	-12	1.1	-3	0.9	5
COCCn1nnnc1C(c1cc2cc(C)cc(C)c2[nH]c1=O)N1CCN(c2ccccc2F)CC1 (centres undefined)	8	35	0.7	-11	0.2	78*
CC(C)Cc1nnc(NC(=O)CCC(=O)N2CCN(c3ccccn3)CC2)s1	-2	2	1	-2	0.9	11
O=c1cc[nH]c2cccc(Cc3ccccc3)c12	/	26	0.7	/	1	2
CCCc1nn(CCc2ccccn2)c(N)c1CC	-1	31	0.7	-26	0.9	8
CCC(C)C(=O)Nc1nc(C)c(-c2csc(Nc3cc(OC)ccc3OC)n2)s1 (centres undefined)	7	21	0.8	-11	0.3	75*
